Screening data as filed in PubChem BioAssay.
PKA kinase inh = PKA (human) kinase inhibition. 0.1% of 65,000 active. inhibition, % at 6 µM. AID 524. PKA Kemptide phosphorylation, Kinase-Glo ATP luminescence;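 active = inhibition above the screen-wide mean inhibition plus 3 SD, cut at about 21% in these data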
Hsp90 block = displaces geldanamycin probe from tumor Hsp90; P07900; NCI-N417 lysate Hsp90, Cy3B-geldanamycin FP displacement; inhibition, % at 30 µM; 0.35% of 64,000 active; AID 429;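 active = inhibition above 50%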;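 also: 0% = tracer plus lysate wells and 100% = tracer alone without lysate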
DUSP1 inh = inhibitors of human MKP-1 phosphatase; P28562; inhibition, %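 (compounds tested at a single concentration somewhere between 10 and 100 µM)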; 0.15% of 65,000 active; recombinant MKP-1, OMFP hydrolysis fluorescence;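 active = inhibition above about 50%, limit read from the data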;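 also: 0% = DMSO max control wells and 100% = wells with enzyme stopped by NaOH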
ROCK2 inh = inhibitors of human Rho kinase 2; inhibition, % at 6 µM; purified ROCK2, Kinase-Glo ATP depletion luminescence; O75116; 0.35% of 60,000 active;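 active = inhibition above the screen-wide mean inhibition plus 3 SD, cut at about 18% in these data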;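 also: plate controls were DMSO wells for no effect and Y-27632 control wells after no-enzyme background subtraction for full effect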
JNK3 inh = blocks human JNK3 kinase activity. inhibition, % at 8 µM. purified JNK3 kinase activity, HTS. P53779. AID 746. 0.61% of 60,000 active; in the data active = inhibition above about 17%;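 also: 0% = DMSO and 100% = reference inhibitor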
Cdc25B block = inhibitors of human Cdc25B phosphatase. P30305. recombinant Cdc25B, OMFP fluorescence Ex485/Em525. inhibition, %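 (compounds tested at 10 µM final in the well)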. 0.1% of 65,000 active. AID 368; in the data active = inhibition above about 50%
Target sequence (P30305 whole entry, looked up): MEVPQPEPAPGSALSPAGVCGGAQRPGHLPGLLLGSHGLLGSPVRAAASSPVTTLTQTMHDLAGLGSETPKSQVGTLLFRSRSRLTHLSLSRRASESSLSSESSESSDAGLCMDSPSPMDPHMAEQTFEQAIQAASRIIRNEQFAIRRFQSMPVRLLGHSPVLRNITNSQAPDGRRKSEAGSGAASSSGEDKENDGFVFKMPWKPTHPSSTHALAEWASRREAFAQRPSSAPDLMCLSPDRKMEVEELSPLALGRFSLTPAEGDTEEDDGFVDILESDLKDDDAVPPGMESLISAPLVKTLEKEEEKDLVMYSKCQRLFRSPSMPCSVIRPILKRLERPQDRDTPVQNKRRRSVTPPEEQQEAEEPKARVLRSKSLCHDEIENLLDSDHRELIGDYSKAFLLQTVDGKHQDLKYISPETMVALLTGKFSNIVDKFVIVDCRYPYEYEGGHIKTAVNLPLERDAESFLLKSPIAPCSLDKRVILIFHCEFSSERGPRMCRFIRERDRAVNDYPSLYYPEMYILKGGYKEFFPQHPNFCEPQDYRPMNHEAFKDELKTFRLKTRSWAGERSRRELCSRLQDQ
Active calls of the source: *; i = inactive; . = not tested or not shown. Hits are enriched below; roughly 1% of the tested compounds scored in any of these assays.

SMILES	PKA kinase inh	Hsp90 block	DUSP1 inh	ROCK2 inh	JNK3 inh	Cdc25B block
Fc1ccc(C(OCCCc2cnc[nH]2)c2ccc(F)cc2)cc1	.	-3	.	.	.	.
Cc1ccc(Nc2ncc3c(n2)CC(c2ccco2)CC3=O)c(C)c1 (stereo not drawn)	1	1	27	0	4	78*
CC(C)n1nc(C(=O)OCC(=O)N(C)C2CCS(=O)(=O)C2)c2ccccc2c1=O (stereo not drawn)	0	-2	10	0	21*	-3
O=c1[nH]c2cc(C(F)(F)F)ccc2n1-c1cc(C(F)(F)F)ccc1O	.	59*	.	.	.	.
CCC(=O)N1CCNC(=O)C1CC(=O)Nc1ccc(C)c(Cl)c1 (stereo not drawn)	-2	-4	8	-5	-4	-5
CCN(CC)CCNC(=O)CCCCn1c(=S)[nH]c2c([nH]c3ccc(OC)cc32)c1=O	13	0	0	30*	1	6
Cc1ccc(S(=O)(=O)NCCSc2nnnn2-c2cc(C)ccc2C)cc1	11	-2	-3	6	3	-31
COc1cc(NCCCN(CC(C)C)CC(C)C)c2ncccc2c1Cl	.	10	.	.	.	.
Cc1ccc(Cl)cc1N1CCN(C(=O)c2cn(C)c(=O)c3c2c2ccccc2n3C)CC1	7	-4	35	9	-3	-8
CC(C)(C)NC(=O)C(c1ccco1)N(C(=O)Cn1nnc(-c2ccc(F)cc2)n1)c1ccccc1F (stereo not drawn)	-2	-1	7	1	-1	8
CCOc1ccc(/C(O)=C2\C(=O)C(=O)N(c3cc(C)on3)C2c2ccccc2OC)cc1 (stereo not drawn)	5	-1	-1	3	21*	-3
CC(C)C1C2CCC(C2)C1N (stereo not drawn)	.	-2	.	.	.	.
CC(=O)c1ccc(NC(=O)CSc2nnc(Cc3cccn3C)n2-c2ccc(F)cc2)cc1	3	87*	17	2	3	-8
CCCCCCCC/C=C\CCCCCCCC(=O)NCCO	.	-1	.	.	.	.
NC(=O)c1sc2nc(N3CCCCC3)c3c(c2c1N)CCCC3	27*	-5	20	42*	6	12
COc1ccccc1CNCCCCCCNCCCCCCCCNCCCCCCNCc1ccccc1OC	.	-3	.	.	.	.
Nc1cc(N)c(OCC(F)(F)F)cc1OCC(F)(F)F	-8	89*	-6	0	-9	11
O=S(=O)(c1ccc2c(c1)OCCO2)N1CCC(n2cnc3cc(F)ccc32)CC1	11	-3	11	6	25*	16
Cc1cccc(N2CCN(C(=O)c3cn(C)c(=O)c4c3c3ccccc3n4C)CC2)c1C	1	0	33	169*	-1	0
Oc1ccc(-c2nc(-c3ccc(O)c(O)c3)cs2)cc1	0	99*	7	2	-1	8
Fc1cc2nc(-c3ccncc3)[nH]c2cc1F	24*	.	6	.	.	-6
COc1ccc(C(=O)n2nc(-c3ccccc3)nc2N)cc1OC	6	1	-9	12	49*	-7
O=C(Cn1nnc(-c2ccccc2)n1)OCc1ccccc1	6	-1	-1	5	-1	72*
NC(N)=[N+]1CCc2ccccc2C1	.	1	.	.	.	.
Cc1ccc(NC(=O)CSc2nnc(Cc3cccn3C)n2-c2ccc(F)cc2)cc1	6	3	16	1	1	-5
SMILES	PKA kinase inh	Hsp90 block	DUSP1 inh	ROCK2 inh	JNK3 inh	Cdc25B block
COc1cc(C(=O)Nc2nccs2)ccc1OCc1c(C)noc1C	5	-4	-13	3	21*	-13
N#Cc1c(-c2ccco2)nc(SCc2ccc(F)cc2)[nH]c1=O	2	-6	12	3	33*	-6
Nc1nc(-c2ccccc2)nn1C(=O)Cc1ccccc1	2	-2	7	-11	1	3
COc1ccc(-n2nc3c(c2NC(=O)c2ccc(Br)cc2)CS(=O)C3)cc1 (stereo not drawn)	-6	55*	3	3	5	-3
COc1cc(C(=O)NCC2CCCO2)ccc1OCc1c(C)noc1C (stereo not drawn)	10	.	13	.	.	4
O=C(Cn1nnc(-c2ccccc2)n1)OCc1csc(-c2ccccc2)n1	7	-2	0	3	1	5
Cc1nc2c(OCc3ccccc3)cccn2c1CC#N	.	-2	.	.	.	.
Cc1ccc(C)c(-n2nnnc2SCC(=O)c2ccc3c(c2)NC(=O)CO3)c1	-3	-6	52*	2	4	-6
CC1CCCCC1NS(=O)(=O)c1ccc(S(=O)(=O)NCc2ccncc2)cc1 (stereo not drawn)	-14	-1	81*	2	7	-16
Cc1ccc(Nc2cc(-n3nc(C)cc3C)ncn2)cc1	-5	-1	16	-2	30*	3
CC(C)CCNC(=O)C1CCN(c2nc3ccccc3o2)CC1	1	-1	35	-3	3	71*
Cc1cccc(Nc2ncc3c(n2)CC(c2ccco2)CC3=O)c1 (stereo not drawn)	5	-2	-3	7	3	3
c1nc(N2CCCC2)c2[nH]cnc2n1	22*	.	.	.	.	.
Cc1cc(C(=O)CN2C(=O)NC3(CCCCC3)C2=O)c(C)n1Cc1ccc2c(c1)OCO2	11	-4	22	22*	-5	2
O=C(Nc1ccccn1)c1ccc2ccccc2n1	-6	-3	-1	-4	6	70*
CCCCS(=N)(=O)CC[C@H](N)C(=O)O (stereo partly drawn)	.	-1	.	.	.	.
CCOC(=O)c1ccc(NC2c3ncccc3C(=O)N2Cc2ccc(F)cc2)cc1 (stereo not drawn)	-2	-1	52*	-4	-8	-3
CSc1nc(N)c2ncn([C@@H]3O[C@H](COP(=O)(O)OP(=O)(O)O)[C@H](O)C3O)c2n1 (stereo partly drawn)	.	-2	.	.	.	.
N#CC1=C(N)N2C(=C(C#N)C13CCCCC3)SC1CCCCC12O (stereo not drawn)	-1	-5	3	5	-3	63*
O=C(c1cccn2c(=O)c3ccc(Cl)cc3nc12)N1CCN(Cc2ccc3c(c2)OCO3)CC1	10	2	64*	.	.	-6
CC(C)C(NC(=O)C1CCCCC1)C(=O)Nc1ccncc1 (stereo not drawn)	14	-5	3	76*	-1	-10
NC(=NCCC[C@H](N)C(=O)O)NO	.	-1	.	.	.	.
N.N.O=C(O)C1(C(=O)O)CCC1.[Pt+2]	.	i	.	.	.	.
Cc1ccc2[nH]c3c(N4CCCCCC4)ncnc3c2c1	5	-9	-15	8	-1	13
N#C/C(C(=O)NCc1ccccc1)=C1\SC(CCO)C(=O)N1c1ccccc1 (stereo not drawn)	6	-3	-13	11	-1	84*
COCc1cc(C)nc(SCC(=O)c2ccc(O)c(O)c2)c1C#N	12	29	21	4	-3	-11
O=S(=O)(c1ccc2c(c1)OCCO2)N1CCC(n2nnc3cc(F)ccc32)CC1	7	-2	4	4	4	2
COc1ccc(CC(=O)NCc2ccccc2)cc1S(=O)(=O)N1CCOCC1	3	-3	5	2	5	-18
